Data reported in PubChem BioAssay AID1159580 (chemical genetic matrix, 2015).
The whole screen tested about 5,500 compounds, of which about 2,000 (36%) were called active. Inconclusive results (about 18%) are left out. No stated cut-off is given here; in the data, active means normalized growth mostly below about 0.91 (no sharp cut-off); inconclusive means no clear call, values can overlap the other calls; inactive means mostly above about 0.92. Some of the results follow.

Test: chemical genetic growth profiling, strain panel (AID 1159580);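 further: tested at 20 µM; growth read once vehicle control cultures reached saturation at 30 °C; 1 = growth at the plate median or of vehicle wells; lower values mean less growth of the strain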
Details: growth OD
[1] = S. cerevisiae deletion strains, locus YDL101C, strain DUN1, active compounds read low
[2] = S. cerevisiae deletion strains, locus YHR030C, strain SLT2, active compounds read low

Measured: normalized growth

c1ccc(CSC2=NCCCN2)cc1
inactive: S. cerevisiae deletion strains, locus YAL013W, strain DEP1, active compounds read low 1 | S. cerevisiae deletion strains, locus YBR229C, strain ROT2, active compounds read low 0.993 | [1] 1.01 | S. cerevisiae deletion strains, locus YDR150W, strain NUM1, active compounds read low 0.977 | S. cerevisiae deletion strains, locus YEL061C, strain CIN8, active compounds read low 1.02 | S. cerevisiae deletion strains, locus YGR078C, strain PAC10, active compounds read low 1.01 | S. cerevisiae deletion strains, locus YGR229C, strain SMI1, active compounds read low 1 | [2] 1.03 | S. cerevisiae deletion strains, locus YHR087W, strain rtc3, active compounds read low 1.01 | S. cerevisiae deletion strains, locus YJR043C, strain POL32, active compounds read low 1.01 | S. cerevisiae deletion strains, locus YJR075W, strain HOC1, active compounds read low 0.997 | S. cerevisiae deletion strains, locus YKL190W, strain CNB1, active compounds read low 1 | S. cerevisiae deletion strains, locus YLR039C, strain RIC1, active compounds read low 0.993 | S. cerevisiae deletion strains, locus YLR058C, strain SHM2 (second series), active compounds read low 1.01 | S. cerevisiae deletion strains, locus YLR085C, strain ARP6, active compounds read low 1.04 | S. cerevisiae deletion strains, locus YLR262C, strain YPT6, active compounds read low 1.01 | S. cerevisiae deletion strains, locus YML094W, strain GIM5, active compounds read low 1 | S. cerevisiae deletion strains, locus YMR219W, strain ESC1, active compounds read low 1.01 | S. cerevisiae deletion strains, locus YMR307W, strain GAS1, active compounds read low 1 | S. cerevisiae deletion strains, locus YNL128W, strain TEP1, active compounds read low 1.02 | S. cerevisiae deletion strains, locus YNL153C, strain GIM3, active compounds read low 0.996 | S. cerevisiae deletion strains, locus YNL298W, strain CLA4 (second series), active compounds read low 1.05 | S. cerevisiae deletion strains, locus YNL322C, strain KRE1, active compounds read low 1.01 | S. cerevisiae deletion strains, locus YNR030W, strain Alg12, active compounds read low 1.02 | S. cerevisiae deletion strains, locus YOL006C, strain TOP1, active compounds read low 1.04 | S. cerevisiae deletion strains, locus YPL055C, strain LGE1, active compounds read low 0.984 | S. cerevisiae deletion strains, locus YPL241C, strain CIN2, active compounds read low 1.01 | S. cerevisiae deletion strains, locus YPR135W, strain CTF4, active compounds read low 1.08 | S. cerevisiae strains, strain wild type, active compounds read low 1.01

N=C(N)SCc1nc(-c2ccc(Cl)cc2)no1
inactive: S. cerevisiae deletion strains, locus YAR019C, strain CDC15, active compounds read low 0.979 | S. cerevisiae deletion strains, locus YBL105C, strain PKC1, active compounds read low 0.985 | S. cerevisiae deletion strains, locus YBR135W, strain CKS1, active compounds read low 0.981 | S. cerevisiae deletion strains, locus YBR136W, strain MEC1, active compounds read low 0.984 | S. cerevisiae deletion strains, locus YBR160W, strain CDC28, active compounds read low 0.984 | S. cerevisiae deletion strains, locus YDL017W, strain CDC7, active compounds read low 0.977 | S. cerevisiae deletion strains, locus YDL028C, strain MPS1, active compounds read low 0.977 | [1] 0.99 | S. cerevisiae deletion strains, locus YDL108W, strain KIN28, active compounds read low 0.976 | S. cerevisiae deletion strains, locus YDL132W, strain cdc53, active compounds read low 0.99 | S. cerevisiae deletion strains, locus YDL214C, strain PRR2, active compounds read low 0.975 | S. cerevisiae deletion strains, locus YDR052C, strain DBF4, active compounds read low 0.99 | S. cerevisiae deletion strains, locus YDR054C, strain cdc34, active compounds read low 0.978 | S. cerevisiae deletion strains, locus YDR226W, strain ADK1, active compounds read low 0.978 | S. cerevisiae deletion strains, locus YDR477W, strain SNF1, active compounds read low 0.977 | S. cerevisiae deletion strains, locus YER123W, strain YCK3, active compounds read low 0.989 | S. cerevisiae deletion strains, locus YER133W, strain GLC7, active compounds read low 0.986 | S. cerevisiae deletion strains, locus YFL009W, strain cdc4, active compounds read low 0.983 | S. cerevisiae deletion strains, locus YFL029C, strain CAK1, active compounds read low 0.978 | S. cerevisiae deletion strains, locus YFR003C, strain YPI1, active compounds read low 0.982 | S. cerevisiae deletion strains, locus YFR019W, strain FAB1, active compounds read low 0.973 | S. cerevisiae deletion strains, locus YFR028C, strain CDC14, active compounds read low 0.986 | S. cerevisiae deletion strains, locus YGR040W, strain KSS1, active compounds read low 0.98 | S. cerevisiae deletion strains, locus YGR052W, strain FMP48, active compounds read low 1.03 | S. cerevisiae deletion strains, locus YGR092W, strain DBF2, active compounds read low 0.987 | [2] 0.949 | S. cerevisiae deletion strains, locus YHR079C, strain IRE1, active compounds read low 0.96 | S. cerevisiae deletion strains, locus YHR082C, strain KSP1, active compounds read low 1.06 | S. cerevisiae deletion strains, locus YHR205W, strain SCH9, active compounds read low 0.828 | S. cerevisiae deletion strains, locus YIL147C, strain SLN1, active compounds read low 0.985 | S. cerevisiae deletion strains, locus YJL095W, strain BCK1, active compounds read low 1.01 | S. cerevisiae deletion strains, locus YJL128C, strain PBS2, active compounds read low 0.929 | S. cerevisiae deletion strains, locus YJL157C, strain FAR1, active compounds read low 0.974 | S. cerevisiae deletion strains, locus YJR016C, strain ILV3, active compounds read low 0.987 | S. cerevisiae deletion strains, locus YJR066W, strain TOR1 (second series), active compounds read low 0.981 | S. cerevisiae deletion strains, locus YJR066W, strain TOR1, active compounds read low 1.11 | S. cerevisiae deletion strains, locus YKL048C, strain ELM1, active compounds read low 0.982 | S. cerevisiae deletion strains, locus YKL067W, strain YNK1, active compounds read low 0.984 | S. cerevisiae deletion strains, locus YKL101W, strain HSL1, active compounds read low 0.992 | S. cerevisiae deletion strains, locus YKL193C, strain SDS22, active compounds read low 0.985 | S. cerevisiae deletion strains, locus YKL203C, strain TOR2, active compounds read low 1.05 | S. cerevisiae deletion strains, locus YLR113W, strain HOG1, active compounds read low 0.989 | S. cerevisiae deletion strains, locus YLR133W, strain CKI1, active compounds read low 0.98 | S. cerevisiae deletion strains, locus YLR403W, strain SFP1, active compounds read low 0.911 | S. cerevisiae deletion strains, locus YML070W, strain DAK1, active compounds read low 0.996 | S. cerevisiae deletion strains, locus YMR001C, strain CDC5, active compounds read low 0.981 | S. cerevisiae deletion strains, locus YMR205C, strain PFK2 (second series), active compounds read low 0.981 | S. cerevisiae deletion strains, locus YMR277W, strain FCP1, active compounds read low 0.985 | S. cerevisiae deletion strains, locus YNL006W, strain LST8, active compounds read low 0.981 | S. cerevisiae deletion strains, locus YNL020C, strain ARK1, active compounds read low 0.986 | S. cerevisiae deletion strains, locus YNL161W, strain CBK1, active compounds read low 0.983 | S. cerevisiae deletion strains, locus YNL183C, strain NPR1, active compounds read low 1.1 | S. cerevisiae deletion strains, locus YNL207W, strain RIO2, active compounds read low 0.978 | S. cerevisiae deletion strains, locus YNL222W, strain SSU72, active compounds read low 0.984 | S. cerevisiae deletion strains, locus YNL307C, strain MCK1 (second series), active compounds read low 0.983 | S. cerevisiae deletion strains, locus YOL078W, strain AVO1, active compounds read low 0.981 | S. cerevisiae deletion strains, locus YOL136C, strain PFK27, active compounds read low 0.97 | S. cerevisiae deletion strains, locus YOR061W, strain CKA2, active compounds read low 0.986 | S. cerevisiae deletion strains, locus YOR119C, strain RIO1, active compounds read low 1.05 | S. cerevisiae deletion strains, locus YOR231W, strain MKK1, active compounds read low 1.03 | S. cerevisiae deletion strains, locus YOR329C, strain SCD5, active compounds read low 0.982 | S. cerevisiae deletion strains, locus YPL031C, strain PHO85, active compounds read low 0.964 | S. cerevisiae deletion strains, locus YPL153C, strain RAD53, active compounds read low 0.964 | S. cerevisiae deletion strains, locus YPL204W, strain HRR25, active compounds read low 0.953 | S. cerevisiae deletion strains, locus YPL209C, strain IPL1, active compounds read low 0.986 | S. cerevisiae deletion strains, locus YPL256C, strain CLN2, active compounds read low 0.925 | S. cerevisiae deletion strains, locus YPR025C, strain CCL1, active compounds read low 0.987 | S. cerevisiae deletion strains, locus YPR106W, strain ISR1, active compounds read low 0.978 | S. cerevisiae deletion strains, locus YPR111W, strain DBF20, active compounds read low 0.981 | S. cerevisiae deletion strains, strain NNK1, active compounds read low 0.992 | S. cerevisiae deletion strains, strain TSCII, active compounds read low 0.983
